Only some compounds are listed: those with a hit (about 1.5% of all), similar ones and a draw of the others.
Myeloid diff MLP: promotes myeloid progenitor differentiation; actives 1% (n = 360,000); ER-HoxA9 myeloid progenitors, lysozyme-GFP differentiation, flow cytometry; calls only at 10 µM;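 active = normalized GFP-positive differentiation at or above the plate's own cutoff, the solvent-only control mean plus 3 SD; inconclusive = no clear call, values can overlap the other calls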;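 also: cells exposed to compound for four days before flow analysis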
TLR9-MyD88 block: blocks human TLR9 binding to MyD88; actives 0.21% (n = 340,000); inhibition, % at 4.98 µM; AID 504734; Q9NR96+Q99836; CHO BLA complementation TLR9-MyD88, CCF4 FRET ratio;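 active = inhibition above the mean over all tested compounds plus 3 SD, cut at about 21% in these data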;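 also: 0% = DMSO only wells and 100% = clavulanate BLA inhibitor control wells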
Target sequence (Q99836 whole entry, looked up): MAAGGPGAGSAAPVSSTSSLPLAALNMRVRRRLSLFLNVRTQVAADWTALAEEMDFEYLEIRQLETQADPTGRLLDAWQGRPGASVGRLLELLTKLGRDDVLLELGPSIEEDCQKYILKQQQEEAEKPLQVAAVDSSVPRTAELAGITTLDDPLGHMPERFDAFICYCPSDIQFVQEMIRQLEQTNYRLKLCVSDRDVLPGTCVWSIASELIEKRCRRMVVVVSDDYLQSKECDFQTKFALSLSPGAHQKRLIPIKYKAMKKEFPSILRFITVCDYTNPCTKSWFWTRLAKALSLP
Target sequence (Q9NR96 whole entry, looked up): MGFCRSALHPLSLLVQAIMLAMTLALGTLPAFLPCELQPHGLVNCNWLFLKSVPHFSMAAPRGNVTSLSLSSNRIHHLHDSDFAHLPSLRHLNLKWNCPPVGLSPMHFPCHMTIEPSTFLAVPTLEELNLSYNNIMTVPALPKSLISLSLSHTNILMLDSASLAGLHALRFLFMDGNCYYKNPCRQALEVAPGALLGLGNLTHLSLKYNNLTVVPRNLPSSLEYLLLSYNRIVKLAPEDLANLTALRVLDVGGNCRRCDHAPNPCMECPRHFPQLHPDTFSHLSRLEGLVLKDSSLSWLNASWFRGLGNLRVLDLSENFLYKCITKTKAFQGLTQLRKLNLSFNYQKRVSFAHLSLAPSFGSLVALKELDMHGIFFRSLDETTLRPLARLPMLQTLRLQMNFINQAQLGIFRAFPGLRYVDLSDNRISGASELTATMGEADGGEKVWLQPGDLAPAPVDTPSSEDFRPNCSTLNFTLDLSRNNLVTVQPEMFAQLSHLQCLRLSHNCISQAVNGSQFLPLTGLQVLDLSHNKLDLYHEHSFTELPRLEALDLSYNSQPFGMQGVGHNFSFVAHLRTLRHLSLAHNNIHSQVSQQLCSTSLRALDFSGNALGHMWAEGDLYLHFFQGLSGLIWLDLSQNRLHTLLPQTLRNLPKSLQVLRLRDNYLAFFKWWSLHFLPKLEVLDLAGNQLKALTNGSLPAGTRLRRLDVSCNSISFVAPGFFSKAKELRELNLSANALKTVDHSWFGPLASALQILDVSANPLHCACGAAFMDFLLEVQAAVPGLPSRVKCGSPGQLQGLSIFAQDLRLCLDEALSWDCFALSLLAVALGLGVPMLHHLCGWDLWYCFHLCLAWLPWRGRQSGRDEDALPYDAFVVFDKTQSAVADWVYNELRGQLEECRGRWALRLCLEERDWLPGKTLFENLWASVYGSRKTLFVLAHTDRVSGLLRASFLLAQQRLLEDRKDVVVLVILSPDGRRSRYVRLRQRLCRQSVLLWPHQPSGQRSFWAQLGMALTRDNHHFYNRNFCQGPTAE
TLR4-MyD88 BLA: TLR4-MyD88 interaction inhibition in cells | O00206+Q99836 | HeLa CL3-4 TLR4/MyD88 BLA complementation, FRET ratio | inhibition, % at 8.4 µM | actives 0.18% (n = 200,000) | AID 861; in the data active = inhibition above about 25%;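 also: 0% = vehicle and 100% = reference inhibitor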
NOD2 RIPK2 PPI: blocks binding of human NOD2 to RIPK2; actives 0.38% (n = 360,000); CHO BLA complementation NOD2-RIPK2, CCF4 ratio; inhibition, % at 4.98 µM; in the data active = inhibition above about 21%;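 also: 0% = vehicle only and 100% = reference blocker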
NOD2 RIPK2 conf: NOD2-RIPK2 interaction inhibition confirmed. shares compounds with NOD2 RIPK2 PPI. CHO cells, NOD2-RIPK2 BLA complementation, CCF4 FRET. inhibition, % at 4.98 µM. actives 70% (n = 1,200). AID 624370;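 active = mean inhibition across replicates above a set limit taken from the earlier primary screen, cut at about 21% in these data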;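 also: 0% = DMSO-only wells and the high end = clavulanate BLA-blocked wells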
BLA counter: counter-screen for NOD2-RIPK2 interaction inhibitors: BLA reporter; shares compounds with NOD2 RIPK2 PPI; CHO BLA reporter, CCF4 FRET ratio, counterscreen; inhibition, % at 4.98 µM; actives 57% (n = 1,200); AID 624371;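 active = mean inhibition above the low-control mean inhibition plus three low-control SD, cut at about 11% in these data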;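 also: 0% = DMSO only wells and 100% = clavulanate high control wells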
* marks the source's active call; other numbers are inactive results; i = inactive; ? = inconclusive; . = not tested or not shown; + = active, no number; ! = not active in a repeat.

SMILES | Myeloid diff MLP | TLR9-MyD88 block | TLR4-MyD88 BLA | NOD2 RIPK2 PPI | NOD2 RIPK2 conf | BLA counter
ClC1=CN(C2=NCCC2)CC1 | i | . | . | -6 | . | .
CC(C)(C)Cc1c(-c2ccc(C#N)cc2)nc2c(Cl)cc(C(F)(F)F)cn12 | i | . | . | -16 | . | .
CCC/C=C/c1ccc(CN2C(CC(C)C)C(=O)N(Cc3cn(Cc4ccco4)nn3)CCS2(=O)=O)cc1 (stereo not given) | i | -7 | . | 0 | . | .
Cc1cc(-c2ccco2)c(C#N)c2nc3ccccc3n12 | + | 5 | 12 | 22* | 18 | 15*
O=C(NCc1ccccc1)C(C1CC1)n1c(=O)c(-c2cc3ccccc3[nH]2)nc2ccccc21 (stereo not given) | i | . | . | 45* | 42* | 64*
Cc1ccc(S(=O)(=O)N(C)C[C@@H]2OCc3cnnn3CCCC(=O)N([C@H](C)CO)C[C@@H]2C)cc1 | i | -2 | . | 8 | . | .
COc1ccc(C=C(C#N)C(=O)c2ccccc2)cc1 | i | . | . | 1 | . | .
Cc1ccc(S(=O)(=O)c2ccc([N+](=O)[O-])cn2)cc1 | ? | -5 | . | 70* | 54* | -3
COc1ccc(C(=O)C(CN2CCOCC2)c2ccccc2)cc1F (stereo not given) | . | 4 | -3 | 58* | -4 | -5
Cc1cccc(C)c1-n1nnnc1C1c2ccccc2C(=O)N1C1CC1 (stereo not given) | i | . | . | -10 | . | .
O=C(c1ccc(C(=O)N2CCCc3ccccc32)s1)N1CCCc2ccccc21 | i | -9 | 2 | 6 | . | .
Cc1ccc2nc(-c3cccc(Br)c3)c(Cc3ccccn3)n2c1 | i | . | . | -1 | . | .
CCCCNc1c(-c2ccc(OC)c(SC3CCCCC3)c2)nc2ccc(C)cn12 | ? | -7 | . | 53*! | 20 | 10
Cc1ccc(S(=O)(=O)N2[C@H](c3cccc(Cl)c3)CC(=O)[C@@H]3CN(S(=O)(=O)c4ccccc4C)[C@H](c4ccc(Cl)cc4)C[C@@H]32)cc1 | ? | -3 | . | -4 | . | .
Cc1nc2c(=O)n(C)c(=O)n(C)c2nc1Cl | ? | 17 | 21 | 24* | 30* | -8
CCC(=O)/C=C1/Sc2ccccc2N1CC | i | -6 | 11 | -4 | . | .
CC1CCCC(C)N1C(=O)Cn1c(SCC(=O)Nc2ccc3c(c2)OCO3)nc2ccccc21 (stereo not given) | i | -7 | -3 | -9 | . | .
CSCC[C@@H](CO)NC(=O)[C@H]1O[C@@H](n2ccc(N)nc2=O)[C@H](O)[C@@H]1O | i | . | . | 29* | -6 | 0
Cc1c(NC(=S)NC(NC(=O)C(C)(C)C)C(Cl)(Cl)Cl)c(=O)n(-c2ccccc2)n1C (stereo not given) | i | -1 | -18 | 25* | 1 | -1
Cc1ccnc(N/C=C(\C#N)c2nc(-c3cccc(Br)c3)cs2)c1 | + | 15 | 8 | 27* | 30* | 30*
O=[N+]([O-])c1ccc(S(=O)(=O)c2ccccc2)nc1 | ? | 3 | . | 78* | 54* | 13*
O=C(CSc1nnc(CNC(=O)c2c(F)cccc2Cl)o1)Nc1ccccc1 | i | -11 | 6 | -3 | . | .
O=C(CCNS(=O)(=O)c1c(Cl)cccc1Cl)OCC(=O)c1ccccc1 | i | 0 | -4 | 67* | 7 | -3
N#Cc1cnc2nc1NCCCCCCC2 | ? | 3 | . | -7 | . | .
O=c1oc(-c2ccccc2)cc(Cl)c1Cl | i | -2 | . | 60* | 57* | 1
SMILES | Myeloid diff MLP | TLR9-MyD88 block | TLR4-MyD88 BLA | NOD2 RIPK2 PPI | NOD2 RIPK2 conf | BLA counter
Cc1ccc(CNC(=O)Nc2ccc3c(c2)N(C)C(=O)CS3)cc1 | i | 0 | 4 | 27* | -3 | -4
O=C(/C=C/c1cc(Br)ccc1O)c1ccco1 | . | 3 | . | 21* | 13 | -6
O=[N+]([O-])c1ccc(-c2cnc(SC(c3ccccc3)c3ccccc3)[nH]2)cc1 | i | 14 | 9 | 44* | 19 | 26*
COc1ccc(-c2ccc3c(c2)O[C@H](CN(C)C(=O)Nc2ccccc2F)[C@@H](C)CN([C@H](C)CO)S3(=O)=O)cc1 | i | -1 | . | 5 | . | .
O=C(O)CCCN1C(=O)/C(=C/C=C/c2ccco2)SC1=S | i | 4 | . | 8 | . | .
CC(C)NS(=O)(=O)c1ccc(OCC(=O)N2CCN(c3ccccc3)CC2)cc1 | i | 2 | 7 | 68* | -6 | -3
O=c1oc2cc(O)ccc2cc1-c1nc2ccccc2o1 | i | . | . | 57* | 54* | 68*
C[C@H]1CN([C@@H](C)CO)C(=O)c2cc(Br)cnc2O[C@H]1CN(C)S(=O)(=O)c1ccccc1F | i | -5 | . | -10 | . | .
Cc1cccc(NC(=O)c2cccc(S(=O)(=O)N(C)C3CCCCC3)c2)n1 | i | -5 | . | 21* | 1 | -2
CCc1ccc(N2CC(C(=O)N3CCN(S(=O)(=O)c4cccc(F)c4)CC3)CC2=O)cc1 (stereo not given) | i | 0 | . | 0 | . | .
O=C1CCC(=O)N1c1nc2n(n1)C(c1ccccc1)C=C(c1ccc(Br)cc1)N2 (stereo not given) | i | 14 | 10 | 39* | 16 | 12*
Cc1ccc(/C=C2\Oc3c(ccc(O)c3CN3CCN(C)CC3)C2=O)cc1 | i | 12 | 12 | 29* | 21 | 25*
O=C(N/N=C/c1ccccc1F)c1cc2c(ccc3ccccc32)o1 | i | -8 | . | -12 | . | .
CCOC(=O)N1CCC(NC(=O)c2ccc3c(c2)N=C(C)c2c(C)ccc(C)c2S3)CC1 | ? | 14 | . | 24* | 16 | -1
O=C(c1ccc2c(=O)n3c(nc2c1)CCCCC3)N1CCN(c2ccc(F)cc2)CC1 | i | -6 | . | -8 | . | .
COC(=O)c1cc(=O)nc(NNC(C)=O)s1 | i | . | . | -11 | . | .
CCC(C)Sc1cccc(-c2nc3cnccn3c2NC2CCCCC2)c1 (stereo not given) | i | 22* | . | 34* | 28* | 42*
C=CCNC1=C(Cl)C(=O)N(c2cccc(Cl)c2Cl)C1=O | i | 6 | 6 | 22* | 8 | 8
COc1ccc(CN2CCn3ncc(C(=O)Nc4ccccc4)c3C2=O)cc1 | i | -1 | -4 | 22* | -7 | -3
O=C(CN1CCOCC1)Nc1cc(C(F)(F)F)ccc1Cl | i | 9 | -8 | -3 | . | .
CCCN1CCC(C(=O)NC(c2ccc(Cl)cc2)c2ccsc2)CC1 (stereo not given) | i | . | . | -7 | . | .
NC(=S)N/N=C1/CCSc2ccc3ccccc3c21 | i | 3 | 0 | 23* | 1 | -2

From PubChem
